Measurements taken from ChEMBL document CHEMBL3433997, “St. Jude Leishmania screening dataset” (2016).

Experiments:
Format in all cases: functional
[1] = target: Solute carrier family 2, facilitated glucose transporter member 1 (Homo sapiens) (UniProt P11166); assay: ST_JUDE_LEISH: Cytotoxicity at 2uM final concentration against transgenic Leishmania Mexicana promastigotes LmGLUT1 that are glucose transport deficient and complemented with the human glucose transporter GLUT1. Activity is measured by DNA content using SYBR green in vitro
Solute carrier family 2, facilitated glucose transporter member 1 (Homo sapiens), sequence (P11166 whole entry): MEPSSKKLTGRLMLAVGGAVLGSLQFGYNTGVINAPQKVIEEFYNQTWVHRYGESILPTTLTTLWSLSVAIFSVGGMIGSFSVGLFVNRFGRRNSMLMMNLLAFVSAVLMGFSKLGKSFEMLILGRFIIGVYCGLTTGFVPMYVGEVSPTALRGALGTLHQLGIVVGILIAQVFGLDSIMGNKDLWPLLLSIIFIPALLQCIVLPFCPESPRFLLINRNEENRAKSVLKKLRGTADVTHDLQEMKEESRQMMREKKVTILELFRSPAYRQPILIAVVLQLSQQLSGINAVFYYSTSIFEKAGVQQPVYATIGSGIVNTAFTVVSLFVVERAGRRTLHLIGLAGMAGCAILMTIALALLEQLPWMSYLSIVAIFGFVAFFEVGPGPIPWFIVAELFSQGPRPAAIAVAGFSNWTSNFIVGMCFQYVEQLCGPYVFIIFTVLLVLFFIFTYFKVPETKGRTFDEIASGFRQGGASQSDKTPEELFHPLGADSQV

[2] = target: Hexose transporter 1 (Plasmodium falciparum) (UniProt O97467); assay: ST_JUDE_LEISH: Cytotoxicity at 2uM final concentration against transgenic Leishmania Mexicana promastigotes LmPfHT that are glucose transport deficient and complemented with the Plasmodium falciparum hexose transporter. Activity is measured by DNA content using SYBR green in vitro
[3] = target: Glucose transporter (Leishmania mexicana) (UniProt O61059); assay: ST_JUDE_LEISH: Cytotoxicity at 2uM final concentration against transgenic Leishmania Mexicana promastigotes LmGT2 that are glucose transport deficient and complemented with the L. Mexicana glucose transporter 2. Activity is measured by DNA content using SYBR green in vitro

Row | SMILES | inhibition [1] | inhibition [2] | inhibition [3]
1 | Cc1nc(-c2cccc(Nc3nccc(NCC(O)c4cccc(F)c4)n3)c2)cs1 (configuration not stated) | -0.89% | -0.36% | -3.57%
2 | CCc1c(C)c2ccc3c(c2oc1=O)CN(CCc1ccc(F)cc1)CO3 | 6.07% | 6.16% | 5.28%
3 | Cc1ccc(-n2c(C)nc3c(Nc4ccc(-c5ccncc5)cc4)ncnc32)c(C)c1 | 91.7% | 95.1% | 81%
4 | O=C(/C=C/c1ccc(C(F)(F)F)cc1)NCCCCCN1CCCN(C(=O)Nc2ccc(Cl)cc2)CC1 | 5.01% | 4.49% | 1.84%
5 | Cn1nc(-c2ccc(NC(=O)Nc3cc(C(F)(F)F)ccc3F)c(F)c2)c2cnc(NCCCN3CCOCC3)nc21 | 6.47% | 6.96% | 7.47%
6 | CC1CCC2(CC1)N=C(N)N=C(N)N2OCc1cc2ccccc2c2ccccc12 (configuration not stated) | 3.83% | 2.5% | 2.97%
7 | Cc1cc(-c2nc3cncc(-c4cccc(CN5CCCC5Cc5cccnc5)c4)c3n2C)nn1C (configuration not stated) | -1.04% | -2.01% | -0.34%
8 | O=C(Nc1ccc(OC2CCN(Cc3ccccc3)C2)c(Cl)c1)c1ccc(F)cc1 (configuration not stated) | -5.06% | 1.99% | 4.21%
9 | O=C(Nc1cccc(OC2CCN(Cc3ccc(F)cc3)CC2)c1)c1ccc(C(F)(F)F)cc1 | 0.28% | 0.67% | 0.79%
10 | Nc1cccc(CNCc2cccc(-c3cccc(-c4nc5cc(F)ccc5[nH]4)c3)c2)c1 | 0.35% | 0.35% | -0.66%
11 | CC(=O)Nc1nc(C(=O)Nc2cccc(-c3ccc4c(cnn4CC4CC4)c3)c2)cs1 | 1.74% | 1.84% | 2.13%
12 | COc1ccccc1C1CCN(C2CCC(NC(=O)c3ccc4[nH]c(-c5ccc(C)cc5)nc4c3)CC2)CC1 (configuration not stated) | 1.55% | 3.38% | 2.37%
13 | Cn1cnc(CCNC(=O)c2ccc(-c3ccc(-c4nc5cc(F)ccc5[nH]4)cc3)cc2)c1 | 5.05% | 5.92% | 4.84%
14 | COC(=O)C(NC(=O)NC1CCN(c2ccnc(Nc3ccc(F)cc3)n2)C1)c1ccccc1 (configuration not stated) | -3.11% | -1.97% | -2.66%
15 | C[C@@H](N/C(=N\c1ccc(-c2ccccc2)cc1)Nc1ccc(C#N)cc1O)c1ccc(Br)cc1 | 2.33% | 2.45% | 2.66%
16 | COc1ccc2nccc([C@@H](O)CN3CCC(NC(=O)/C=C/c4cc(F)cc(NC(C)=O)c4)CC3)c2c1 | 5.61% | 2.3% | -3.44%
17 | CC(=O)Nc1ccc(CN2CCN(C(c3ccc(F)cc3)c3ccc(F)cc3)CC2)cc1 | 5.18% | 3.45% | 2.11%
18 | O=C(Cc1ccccc1)NC1(c2ccccc2)CCN(CCc2c[nH]c3ccc(F)cc23)CC1 | -0.99% | 0.25% | -0.69%
19 | CCOC(=O)c1ccc(NC(=O)N(Cc2ccc(-c3cccc(CN4CCNCC4)c3)cc2)C2CCN(Cc3ccccc3)CC2)cc1 | 2.49% | 1.96% | 7.56%
20 | O=C(NCC1CCC(C(=O)NCCN2CCCCC2)CC1)c1ccc(O)c(-c2ccc(Cl)c(Cl)c2)c1 (configuration not stated) | -0.83% | 0.49% | 0.18%
21 | CCCN(CCC)C(=O)c1cc(C(=O)N[C@@H](Cc2ccccc2)[C@H](O)CNCc2cccc(OC)c2)cc(N2CCCCS2(=O)=O)c1 | 4.58% | 5.76% | 5.14%
22 | Cc1ccccc1C1CCN(C2CCC(NC(=O)/C=C/c3ccc(C(F)(F)F)cc3)CC2)CC1 (configuration not stated) | 0.43% | 1.57% | 1.85%
23 | O=C(Nc1ccc(OC2CCN(Cc3ccsc3)CC2)c(Cl)c1)c1ccco1 | 2.93% | 5.95% | 4.7%
24 | Cc1cc(Nc2cccc(C#N)c2)nc(Nc2ccccc2C)n1 | 77.7% | 91.1% | 52.3%
